According to PubChem BioAssay:
The source made the active and inactive calls.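 How the source made its calls, unless noted: active means normalized viability below 100% at a tested concentration; inactive means the rest.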

What was measured:
[1] = sensitizers of A549 cells to miR-34 induction, primary screen, imaging, A549 dox-inducible miR-34, nuclei and caspase counts (AID 1347080;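 active means compounds whose cell count with miR-34 switched on is under 0.7 times the count with it off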); conditions: A549 miR-34 inducible, Hoechst nuclei count, 48 h
[2] = survival rescue of mitochondrial mutant cells in low glucose, primary screen, MELAS cybrids, Rieske KO mouse fibroblasts, CellTiter-Glo (AID 1508586;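 active means mean z-score across replicates of 1.96 or higher in either the MELAS or the Rieske mutant cell line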;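 further: z relative to plate mean and SD of compound and empty wells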)
[3] = ovarian cancer cell viability with rucaparib, profiling panel, oncology-focused library, rucaparib conditional (AID 1508598); conditions: patient-derived ovarian cancer cells, CellTiter-Glo viability, 144 h, stronger effect = lower value
[4] = stronger effect = lower value, cell number ratio, induced over uninduced
[5] = measured here: relative caspase fold change +Dox/-Dox
[6] = measured here: total cells with miR-34 induction, stronger effect = lower value
[7] = measured here: total cells without miR-34 induction
[8] = MELAS cybrid survival, CellTiter-Glo 48 h, stronger effect = higher value
[9] = Rieske KO mouse fibroblast survival, CellTiter-Glo 72 h
[10] = at 0.000305 µM, OCI-C5x cells, with rucaparib 10 µM, 100% = cells with rucaparib alone
[11] = at 0.000305 µM, OCI-C5x cells, without rucaparib
[12] = at 0.000305 µM, OCI-P5x cells, with rucaparib 20 µM, 100% = cells with rucaparib alone
[13] = at 0.000305 µM, OCI-P5x cells, without rucaparib
[14] = at 0.00122 µM, OCI-C5x cells, with rucaparib 10 µM, 100% = cells with rucaparib alone
[15] = at 0.00122 µM, OCI-C5x cells, without rucaparib
[16] = at 0.00122 µM, OCI-P5x cells, with rucaparib 20 µM, 100% = cells with rucaparib alone
[17] = at 0.00122 µM, OCI-P5x cells, without rucaparib
[18] = at 0.00488 µM, OCI-C5x cells, with rucaparib 10 µM, 100% = cells with rucaparib alone
[19] = at 0.00488 µM, OCI-C5x cells, without rucaparib
[20] = at 0.00488 µM, OCI-P5x cells, with rucaparib 20 µM, 100% = cells with rucaparib alone
[21] = at 0.00488 µM, OCI-P5x cells, without rucaparib
[22] = at 0.0195 µM, OCI-C5x cells, with rucaparib 10 µM, 100% = cells with rucaparib alone
[23] = at 0.0195 µM, OCI-C5x cells, without rucaparib
[24] = at 0.0195 µM, OCI-P5x cells, with rucaparib 20 µM, 100% = cells with rucaparib alone
[25] = at 0.0195 µM, OCI-P5x cells, without rucaparib
[26] = at 0.0781 µM, OCI-C5x cells, with rucaparib 10 µM, 100% = cells with rucaparib alone
[27] = at 0.0781 µM, OCI-C5x cells, without rucaparib
[28] = at 0.0781 µM, OCI-P5x cells, with rucaparib 20 µM, 100% = cells with rucaparib alone
[29] = at 0.0781 µM, OCI-P5x cells, without rucaparib
[30] = at 0.313 µM, OCI-C5x cells, with rucaparib 10 µM, 100% = cells with rucaparib alone
[31] = at 0.313 µM, OCI-C5x cells, without rucaparib
[32] = at 0.313 µM, OCI-P5x cells, with rucaparib 20 µM, 100% = cells with rucaparib alone
[33] = at 0.313 µM, OCI-P5x cells, without rucaparib
[34] = at 1.25 µM, OCI-C5x cells, with rucaparib 10 µM, 100% = cells with rucaparib alone
[35] = at 1.25 µM, OCI-C5x cells, without rucaparib
[36] = at 1.25 µM, OCI-P5x cells, with rucaparib 20 µM, 100% = cells with rucaparib alone
[37] = at 1.25 µM, OCI-P5x cells, without rucaparib
[38] = at 5 µM, OCI-C5x cells, with rucaparib 10 µM, 100% = cells with rucaparib alone
[39] = at 5 µM, OCI-C5x cells, without rucaparib
[40] = at 5 µM, OCI-P5x cells, with rucaparib 20 µM, 100% = cells with rucaparib alone
[41] = at 5 µM, OCI-P5x cells, without rucaparib

COc1cc2c(c(OC)c1OC)-c1c(cc3c(c1OC)OCO3)CC(C)C(C)C2 (centres undefined)
inactive: fold change [1, 4] 0.915 | z-score [2, 8] -0.0751
-0.149: z-score [2, 9]
8490: cell count [1, 7]
1.02: fold change [1, 5]
7770: cell count [1, 6]

CCc1c2c(nc3ccc(OC(=O)N4CCC(N5CCCCC5)CC4)cc13)-c1cc3c(c(=O)n1C2)COC(=O)[C@@]3(O)CC
inactive: fold change [1, 4] 1.02 | z-score [2, 8] 0.2 | viability [3, 10] 115% | viability [3, 11] 112% | viability [3, 12] 119% | viability [3, 13] 112% | viability [3, 14] 114% | viability [3, 15] 118% | viability [3, 16] 112% | viability [3, 17] 114% | viability [3, 18] 119% | viability [3, 19] 118% | viability [3, 20] 106% | viability [3, 21] 107% | viability [3, 22] 117% | viability [3, 23] 110% | viability [3, 24] 108% | viability [3, 25] 103% | viability [3, 26] 112% | viability [3, 27] 106% | viability [3, 28] 104% | viability [3, 29] 106%
2030: cell count [1, 7]
1.54: fold change [1, 5]
active: viability [3, 30] 83.7% | viability [3, 31] 99.6% | viability [3, 32] 88.2% | viability [3, 33] 88.7% | viability [3, 34] 64.4% | viability [3, 35] 62.8% | viability [3, 36] 48.7% | viability [3, 37] 37.8% | viability [3, 38] 35.7% | viability [3, 39] 29.9% | viability [3, 40] 23.9% | viability [3, 41] 13.4%
2060: cell count [1, 6]
-0.798: z-score [2, 9]

CCN1CCN(C(=O)NC(C(=O)NC2C(=O)N3C2SC(C)(C)C3C(=O)O)c2ccccc2)C(=O)C1=O (centres undefined)
10000: cell count [1, 7]
-0.164: z-score [2, 9]
1.67: fold change [1, 5]
inactive: fold change [1, 4] 0.885 | z-score [2, 8] -0.177
8860: cell count [1, 6]

O=C(Nc1ccc(S(=O)(=O)Nc2ccccc2Cl)c(Cl)c1)c1ccccn1
0.513: fold change [1, 5]
inactive: fold change [1, 4] 0.91 | z-score [2, 8] -0.368
8970: cell count [1, 7]
8160: cell count [1, 6]
-0.0416: z-score [2, 9]

C[N+]1(C)[C@@H]2CC(OC(=O)C(O)(c3cccs3)c3cccs3)C[C@H]1C1OC12 (some centres undefined)
9300: cell count [1, 6]
0.479: fold change [1, 5]
9960: cell count [1, 7]
-0.0197: z-score [2, 9]
inactive: fold change [1, 4] 0.933 | z-score [2, 8] -0.398

CC(C)NCCCn1c(Sc2cc3c(cc2I)OCO3)nc2c(N)ncnc21
2430: cell count [1, 7]
0.435: fold change [1, 5]
inactive: fold change [1, 4] 1.06 | viability [3, 10] 125% | viability [3, 11] 112% | viability [3, 14] 129% | viability [3, 15] 108% | viability [3, 16] 102% | viability [3, 18] 119% | viability [3, 19] 107% | viability [3, 22] 126% | viability [3, 23] 122% | viability [3, 24] 101% | viability [3, 26] 139% | viability [3, 27] 127% | viability [3, 28] 105% | viability [3, 29] 107% | viability [3, 30] 143%
-0.929: z-score [2, 9]
active: z-score [2, 8] 3.04 | viability [3, 12] 95.1% | viability [3, 13] 94.7% | viability [3, 17] 94.3% | viability [3, 20] 99.8% | viability [3, 21] 98.3% | viability [3, 25] 97.9% | viability [3, 31] 60.7% | viability [3, 32] 15.7% | viability [3, 33] 9.78% | viability [3, 34] 77.5% | viability [3, 35] 33.9% | viability [3, 36] 17.3% | viability [3, 37] 8.78% | viability [3, 38] 15.7% | viability [3, 39] 9.3% | viability [3, 40] 7.34% | viability [3, 41] 6.28%
2580: cell count [1, 6]

CC(NC(=O)C(C#N)=Cc1cccc(Br)n1)c1ccccc1 (centres undefined)
0.817: fold change [1, 5]
0.371: z-score [2, 9]
1340: cell count [1, 7]
1620: cell count [1, 6]
inactive: fold change [1, 4] 1.21 | z-score [2, 8] 0.502

C[C@]12CC[C@H]3c4ccc(O)cc4CC[C@H]3[C@@H]1CCC2=O
1.15: fold change [1, 5]
active: viability [3, 20] 99.5% | viability [3, 24] 96.5% | viability [3, 25] 96.2% | viability [3, 27] 99.8% | viability [3, 28] 96.1% | viability [3, 29] 66% | viability [3, 30] 81.6% | viability [3, 31] 57.7% | viability [3, 32] 80.9% | viability [3, 33] 42.9% | viability [3, 34] 78% | viability [3, 35] 63.5% | viability [3, 36] 65% | viability [3, 37] 29.9% | viability [3, 38] 36.6% | viability [3, 39] 23.7% | viability [3, 40] 43.7% | viability [3, 41] 13.5%
8340: cell count [1, 7]
0.742: z-score [2, 9]
inactive: fold change [1, 4] 0.911 | z-score [2, 8] -0.223 | viability [3, 10] 108% | viability [3, 11] 116% | viability [3, 12] 102% | viability [3, 13] 111% | viability [3, 14] 112% | viability [3, 15] 117% | viability [3, 16] 101% | viability [3, 17] 106% | viability [3, 18] 115% | viability [3, 19] 120% | viability [3, 21] 100% | viability [3, 22] 114% | viability [3, 23] 108% | viability [3, 26] 115%
7600: cell count [1, 6]
